# Measured potencies and affinities stand elsewhere. Calls of active or inactive are those of the source.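 How the source made its calls: active means cytotoxic compounds whose fitted half-maximal concentration is at most twice the top valid tested dose; inconclusive means flat curve showing 30 to 70% signal loss, or poor fit; inactive means the rest.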
# Assay: A549 cell cytotoxicity, dose response, cytotoxicity control, 24 h, CellTiter-Glo luminescence, cherry-picks (AID 1053115)
# Conditions: A549 viability, CellTiter-Glo ATP luminescence; series mostly up to 30 µM
row,SMILES,outcome
1,COc1ccccc1CN1CC[C@@H]2[C@@H](CO)Nc3ccc(-c4ccc(C(=O)N(C)C)cc4)cc3[C@@H]21,inactive
2,C[C@@H](O)C#Cc1ccc2c(c1)O[C@H](CN(C)Cc1ccccc1)[C@@H](C)CN([C@@H](C)CO)S2(=O)=O,inactive
3,C[C@@H]1CN([C@@H](C)CO)S(=O)(=O)c2ccc(C#C[C@@H](C)O)cc2O[C@@H]1CN(C)Cc1ccc(-c2ccccc2)cc1,inactive
4,CN(C)C(=O)c1ccc(-c2cccc(-c3nc(C(=O)NC4CCCCC4)cc4c3[C@@H](CCO)N([S@](=O)C(C)(C)C)C4)c2)cc1,inactive
5,C[C@@H]1CN([C@@H](C)CO)C(=O)Cc2cc(NC(=O)C3CCCCC3)ccc2O[C@H]1CN(C)C(=O)Nc1ccccc1,inactive
6,Cc1noc(C)c1S(=O)(=O)Nc1ccc2c(c1)C(=O)N([C@@H](C)CO)C[C@@H](C)[C@H](CN(C)S(=O)(=O)c1cccs1)O2,inactive
7,C[C@H](O)C#Cc1ccc2c(c1)O[C@H](CN(C)Cc1ccc(-c3ccccc3)cc1)[C@H](C)CN([C@H](C)CO)S2(=O)=O,inactive
8,C[C@H](O)C#Cc1ccc2c(c1)O[C@@H](CN(C)Cc1ccccc1)[C@H](C)CN([C@@H](C)CO)S2(=O)=O,inactive
9,C[C@H](O)C#Cc1ccc2c(c1)O[C@@H](CN(C)Cc1ccccc1)[C@@H](C)CN([C@H](C)CO)S2(=O)=O,inactive
10,N#Cc1ccc(-c2ccc3c(c2)[C@@H]2[C@@H](CCN2C(=O)C2CCCCC2)[C@@H](CO)N3)cc1,inactive
11,C[C@H](CO)N1C[C@H](C)[C@@H](CN(C)S(=O)(=O)c2ccc(Cl)cc2)Oc2c(NS(=O)(=O)c3cn(C)cn3)cccc2C1=O,inactive
12,C[C@H](O)C#Cc1ccc2c(c1)O[C@@H](CN(C)Cc1ccccc1)[C@@H](C)CN([C@@H](C)CO)S2(=O)=O,inactive
13,C[C@@H]1CN([C@H](C)CO)S(=O)(=O)c2ccc(C#C[C@@H](C)O)cc2O[C@H]1CN(C)Cc1ccccc1,inactive
14,CN(C)C(=O)c1ccc(-c2cccc(-c3nc(C(=O)NC4CCCC4)cc4c3[C@H](CCO)N([S@@](=O)C(C)(C)C)C4)c2)cc1,inactive
15,C[C@@H]1CN([C@H](C)CO)C(=O)c2cccc(NC(=O)Nc3ccc(F)cc3)c2O[C@@H]1CN(C)S(=O)(=O)c1ccc(Cl)cc1,inactive
16,CCCNC(=O)c1cc2c(c(-c3cccc(-c4cccc(F)c4)c3)n1)[C@H](CCO)N([S@@](=O)C(C)(C)C)C2,inactive
17,CN1c2ccc(C#Cc3cccnc3)cc2[C@@H]2[C@@H](CCN2C(=O)C2CCC2)[C@@H]1CO,inactive
18,CN1c2ccc(C#Cc3cccnc3)cc2[C@H]2[C@H](CCN2C(=O)C2CCC2)[C@@H]1CO,inactive
19,CCCNC(=O)C[C@H]1CC[C@@H]2[C@@H](COc3ccc(NC(=O)CCC)cc3C(=O)N2C)O1,inactive
20,C[C@@H]1CN([C@@H](C)CO)S(=O)(=O)c2ccc(C#C[C@@H](C)O)cc2O[C@H]1CN(C)Cc1ccccc1,inactive
21,C[C@@H]1CN([C@@H](C)CO)S(=O)(=O)c2ccc(C#C[C@@H](C)O)cc2O[C@@H]1CN(C)Cc1ccccc1,inactive
22,C[C@H](O)C#Cc1ccc2c(c1)O[C@H](CN(C)Cc1ccccc1)[C@@H](C)CN([C@@H](C)CO)S2(=O)=O,inactive

# From PubChem BioAssay AID1053115 (Broad Institute, 2014)
